Structures are written as SMILES. About 83,000 compounds went through this panel and 20% of them were active in at least one assay; those are over-represented in the sample as a whole.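 Interpretation: 100, growth as untreated; towards 0, rising growth inhibition; 0, no net growth; 0 to -100, cell death. Compounds scoring below 10 were considered active.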 A number with no mark means an inactive call. Activity calls are given as the source filed them.

The test system of this test is UO-31 renal. Description: NCI-60 one-dose screen, 48 h (100 = growth as untreated, 0 = no growth, -100 = all killed). To be noted: 10 µM unless noted.
Regarding `O=C(O)c1nn(-c2ccc(Cl)cc2)nc1N1CCCC1`, the growth was 79.9%. In the case of `COCCNC(=O)Cc1cc(-c2ccc(Cl)cc2)n(-c2ccccc2)c1C` it was 71.1%; in that of `O=C(Nc1ccc(Oc2cccc(F)c2)c(Cl)c1)c1cnccn1`, 43.4%. In the case of `CC(=O)[C@H]1CC[C@]2(C)[C@@H]1CC[C@@H]1[C@@]3(C)C/C(=C/c4cccnc4)C(=O)C(C)(C)[C@@H]3CC[C@]12C` it was 78.2%. In the case of `C=C(C)Cn1c(SCC(=O)c2cccs2)nc2sc3c(c2c1=O)CCCC3` it was 58.6%.

Regarding `Cc1ccc(C(=O)Nc2ccc(CN3CCN(C)CC3)c(C(F)(F)F)c2)cc1C#Cc1cnc(N)c2ccccc12`, the growth was -34.9% (active). In the case of `COc1cc(C2CC(c3cccc(Nc4ccncc4)c3)=Nc3c(N)ncnc3N2)cc(OC)c1OC` (stereo not given) it was 98.5%. With `CO[C@]12C=C/C(=C(/C(=O)OCc3cccnc3)C(=O)CCCCCCCC[C@]3(OC)C=C/C(=C(/C(=O)OCc4cccnc4)C(=O)CCCCCCCC1)O3)O2`, the growth was -40.7% (active).

For `CCOC(=O)CSc1nc2sc3c(c2c(=O)n1-c1ccccc1)CCCCC3`, the growth was 84.1%. In the case of `CN1CCN(Cc2ccc(NC(=O)c3cncc(C#Cc4cnc(N)c5ccc(C#N)cc45)c3)cc2C(F)(F)F)CC1` it was -78.4% (active). In the case of `CCOC(=O)C1=C(c2ccccc2)N=C2SC=C(c3cccc([N+](=O)[O-])c3)N2C1c1ccc(O)cc1` (stereo not given) it was 91%; in that of `CCn1c2ccccc2c2cc(C(O)c3cccc4ncccc34)ccc21` (stereo not given), 11.9%. Next, `Cc1c(Cl)cccc1NC(=O)c1sc2nc3c(cc2c1N)CCCC3`: 45.8%; `O=C(/C=C/c1ccco1)Nc1ncc(Cc2ccc(F)cc2)s1`: 47.6%.

Regarding `COc1nc2ccccc2cc1/C=[N+](\[O-])c1ccccc1`, the growth is 43.9%.

With `COc1ccc(-c2ccc(-c3ccc(C(=N)N)o3)o2)cc1`, the growth was 45.5%. `C=C(C[n+]1ccccc1)[C@@H]1CC[C@]2(C(=O)OC)CC[C@]3(C)[C@H](CC[C@@H]4[C@@]5(C)CCC(=O)C(C)(C)[C@@H]5CC[C@]43C)[C@@H]12`: the growth is 86.4%. Next, `COc1cccc(C(=O)Nc2cccc(NC(=O)c3ccccn3)c2)c1`: 79.5%; `N#CC1=C(N)Oc2c(ccc3cccnc23)C1c1ccccc1` (stereo not given): 43.6%; `COc1ccc(C2=NN(C=O)C(c3ccc(Oc4nc5c(c(=O)n(C)c(=O)n5C)n4C)c(OC)c3)C2)cc1` (stereo not given): 74%. Take `CCCS(=O)(=O)Nc1cccc(Nc2ncnc3cc(NC(=O)CCl)ccc23)c1Cl`: the growth is -95% (active). In the case of `Cn1cc(-c2csc(-c3cn(C)c4ccc(F)cc34)n2)c2cnccc21` it was -69.7% (active); in that of `C=C(C)[C@@H]1CC[C@]2(C(=O)NC(C)=O)CC[C@]3(C)[C@H](CC[C@@H]4[C@@]5(C)CCCNC(C)(C)[C@@H]5CC[C@]43C)[C@@H]12`, 49.7%; in that of `COc1cccc(CNc2nnc(C)c(C)n2)c1O`, 91.6%. `O=C(/C=C/c1ccc(Cl)cc1)c1ccc(-n2cc(CN3CCN(c4cc5c(cc4F)c(=O)c(C(=O)O)cn5C4CC4)CC3)nn2)cc1`: the growth is 65.1%. As to `COc1cccc2cc(N(C)c3nc(C)nc4c3CCC4)ccc12`, the growth was 38.7%.

For the compound `O=C(O)CCCN1C(=O)CSC1=S`, the growth is 87.9%. Take `Cc1c2cnccc2c(C)c2c1c1cc(C(=O)O)ccc1n2C`: the growth is -36.5% (active). In the case of `C=C1C(=O)O[C@H]2[C@H]1CC/C(CNC(=O)/C=C/c1cc(OC)c(OC)c(OC)c1)=C\CC[C@@]1(C)O[C@@H]21` it was -38.2% (active); in that of `Cc1nc2ccccc2c(/C=C/c2ccc(Br)cc2)c1C(=O)/C=C/c1ccccc1`, -74.2% (active). Regarding `CC(=O)O[C@H]1C[C@@]2(C)[C@@H](C[C@@H](O)[C@H]3[C@@]4(C)CC[C@H](N5CCCC5)[C@@H](C)[C@@H]4CC[C@@]32C)/C1=C(\CCC=C(C)C)C(=O)O`, the growth is 81.2%. `O=C(O)c1cc2ccccc2s1`: the growth is 94.5%.

Turning to `CC(=O)OCCOc1cc(Cl)c(Cl)cc1Cl`, the growth is 89.1%. Regarding `CCN1CCN(c2nc(NNC(=O)c3ccc(OC)cc3)nc(N3CCN(C(c4ccccc4)c4ccccc4)CC3)n2)CC1`, the growth is 61.2%. Next, `Cc1cc(=O)oc2cc(Oc3nc(-c4ccccc4)cn4c(-c5ccccc5)cnc34)ccc12`: 40.8%; `CN(Cc1ccccc1)c1nc(Cl)c(C2CC(c3ccc(Cl)cc3)=NN2c2cc(Cl)cc(Cl)c2)s1` (stereo not given): 96.9%; `COC(=O)c1c(C)nc(C)c2c1C(=O)C(Br)=C(NCCCCO)C2=O`: 79.7%. `COc1cc(/C=C/c2cc(/C=C/c3ccc(O)c(OC)c3)n(C(=O)Nc3ccc(C)cc3C)n2)ccc1O`: the growth is -38.7% (active). Next, `Cc1cc2nc(C(Cl)Cl)nc(-c3ccccc3)n2n1`: 75.1%. Consider `CN1C(=O)N(C)C2C1NN=c1s/c(=C\c3ccccc3F)c(=O)n12` (stereo not given), for which the growth is 42.6%.

(Values after PubChem BioAssay (NCI).)
